The record followed here is the supplement of paper PMC10498489.

Hit rate of the full screen: of about 2,300 compounds, about 330 (14%) showed activity.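 The calls were made as follows: active = median modified Z-score above 1.96; inactive = 1.96 or below.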 Only a sample is shown.

This test deals with HepG2 Srxn1-GFP reporter cells (+30 nM CDDO-Me). Briefly: Srxn1-GFP intensity median modified Z-score relative to plate median; higher = stronger NRF2 / oxidative stress reporter activation, active = hit call of the paper. The following applies: 10 µM; exposure time: 24h. The procedure, abridged: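 Per-cell cytoplasmic GFP was measured on confocal images of formaldehyde-fixed, Hoechst-stained HepG2 Srxn1-GFP BAC reporter cells, excluding images with fewer than 100 cells. Before this, the cells (20,000 per well, 96-well plates) were co-exposed for 24 h to compound at 10 μM and an NRF2 activator at 30 nM with ≤0.1% DMSO, in three replicate plates. Each value is the median over replicates of the per-plate modified Z-score of GFP intensity. That score was scaled with 1.4826 × median absolute deviation.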
Regarding `C#C[C@]1(O)CCC2C3CCC4=Cc5oncc5C[C@]4(C)C3CC[C@@]21C` (stereo not given in full) [euspeclibcmpd81], the “Srxn1-GFP intensity median modified Z-score” value was -0.371 (inactive). For `C=CCOC(Cn1ccnc1)c1ccc(Cl)cc1Cl` (stereo not given) [euspeclibcmpd2390] the value was 6.42 (active); for `C[N+](C)(CCOc1ccccc1)Cc1ccccc1` [euspeclibcmpd868], 2.62 (active). As for `CC(C)CCCC(C)C1CCC2C3CC[C@H]4C[C@H](O)CC[C@]4(C)C3CC[C@]12C` (stereo not given in full) [euspeclibcmpd2260], the “Srxn1-GFP intensity median modified Z-score” value was -0.325 (inactive). Consider `C=C(CC)C(=O)c1ccc(OCC(=O)O)c(Cl)c1Cl` [euspeclibcmpd119], for which the “Srxn1-GFP intensity median modified Z-score” value was 14 (active). For `CC(C)=CCc1c(O)cc2oc(C)cc(=O)c2c1O` [euspeclibcmpd1412] the value was 1.94 (inactive); for `COc1ccc2[nH]cc(CCNC(C)=O)c2c1` [euspeclibcmpd1720], -0.164 (inactive); for `CN[C@@H]1[C@H](OC2[C@H](O[C@H]3[C@H](O)[C@@H](O)[C@H](N=C(N)N)[C@@H](O)[C@@H]3N=C(N)N)O[C@@H](C)[C@]2(O)C=O)O[C@@H](CO)[C@H](O)[C@H]1O` (stereo not given in full) [euspeclibcmpd270], -0.445 (inactive). As to `COc1ccc2c(c1)c(CC(=O)OC/C=C/Cl)c(C)n2C(=O)c1ccc(Cl)cc1`, the “Srxn1-GFP intensity median modified Z-score” value is 0.367 (inactive). Consider `CC(=O)OCC(=O)[C@@]1(O)CC[C@H]2[C@@H]3CCC4=CC(=O)CC[C@]4(C)[C@H]3C(=O)C[C@]21C`, for which the “Srxn1-GFP intensity median modified Z-score” value was 0.314 (inactive). For the compound `C[C@]12CCC(=O)CC1=CCC1C2[C@@H](O)C[C@@]2(C)C1CC[C@]2(O)C(=O)CO` (stereo not given in full) [euspeclibcmpd5], the “Srxn1-GFP intensity median modified Z-score” value was -0.578 (inactive). Take `Cc1cc2c(s1)N=c1ccccc1=NC2N1CCN(C)CC1` (stereo not given) [euspeclibcmpd2354]: the “Srxn1-GFP intensity median modified Z-score” value is 0.441 (inactive). As to `CCOC(=O)C1=C(COCCN)N=C(C)C(C(=O)OC)C1c1ccccc1Cl` (stereo not given) [euspeclibcmpd713], the “Srxn1-GFP intensity median modified Z-score” value was 22.6 (active). For `C[C@H]1c2cccc(O)c2C(=O)C2C(=O)[C@]3(O)C(=O)C(C(N)=O)C(=O)C(N(C)C)[C@@H]3[C@@H](O)[C@@H]21` (stereo not given in full) [euspeclibcmpd105] the value was -1.04 (inactive); for `COc1ccc2c(=O)cc(-c3ccccc3OC)oc2c1` [euspeclibcmpd2182], 0.253 (inactive). As for `Cc1[nH]c(=O)[nH]c1O` [euspeclibcmpd1742], the “Srxn1-GFP intensity median modified Z-score” value is -0.283 (inactive).

As for `COC(=O)c1c(OC)cc2c(c1C)Oc1c(Cl)c(O)c(Cl)c(C)c1C(=O)O2` [euspeclibcmpd1672], the “Srxn1-GFP intensity median modified Z-score” value was 0.324 (inactive).

Regarding `O=C(O)c1cc(O)c(O)c(O)c1` [euspeclibcmpd1010], the “Srxn1-GFP intensity median modified Z-score” value was -0.0488 (inactive). Regarding `O=c1c(-c2ccc(Br)cc2)coc2cc(O)ccc12`, the “Srxn1-GFP intensity median modified Z-score” value is 0.373 (inactive). Consider `O=C(O)C(O)C(O)C(O)C(O)C(=O)O` (stereo not given) [euspeclibcmpd2053], for which the “Srxn1-GFP intensity median modified Z-score” value is -0.466 (inactive). Then `CCN(CC)CCOc1ccc2c(c1)C(=O)c1cc(OCCN(CC)CC)ccc1-2` [euspeclibcmpd940], with 5.93 (active); and `CCCCCCCCCCCCCCC(C(=O)OC)C(O)(CC(=O)OC)C(=O)OC` (stereo not drawn) [euspeclibcmpd2214], with -0.435 (inactive); and `COc1ccc(CCN(C)CCCC(C#N)(c2ccc(OC)c(OC)c2)C(C)C)cc1OC` (stereo not given) [euspeclibcmpd958], with 5.38 (active). For the compound `CC(=O)N=c1[nH]nc(S(N)(=O)=O)s1` [euspeclibcmpd48], the “Srxn1-GFP intensity median modified Z-score” value is 0.382 (inactive). Then `COc1cc2c(cc1OC)-c1cc3ccc(OC)c(OC)c3c[n+]1CC2` [euspeclibcmpd2350], with 0.574 (inactive). Then `COc1ccc(C(=O)/C=C/c2ccccc2)cc1` [euspeclibcmpd1565], with 26.7 (active); and `CCOC(=O)N=c1[nH]c2ccccc2[nH]1` [euspeclibcmpd787], with -0.0391 (inactive); and `NC[C@@H]1O[C@H](O[C@@H]2[C@@H](CO)OC(O[C@@H]3[C@@H](O)[C@H](N)C[C@H](N)[C@H]3OC3O[C@H](CN)[C@@H](O)[C@H](O)[C@H]3N)[C@@H]2O)[C@H](N)[C@@H](O)[C@@H]1O` (stereo not given in full) [euspeclibcmpd206], with 0.688 (inactive). For the compound `COC(=O)c1c(C)cc(O)cc1O` [euspeclibcmpd2120], the “Srxn1-GFP intensity median modified Z-score” value was -0.435 (inactive). Take `CC(C)CCCC(C)[C@H]1CCC2C3CC=C4CC(=O)CC[C@]4(C)C3CC[C@@]21C` (stereo partly drawn) [euspeclibcmpd1330]: the “Srxn1-GFP intensity median modified Z-score” value is -0.35 (inactive). As to `Oc1ccc(C=Cc2cc(O)cc(O)c2)cc1` [euspeclibcmpd1411], the “Srxn1-GFP intensity median modified Z-score” value is 12.1 (active). Take `CCC1(O)C=C(OC2CC(N(C)C)C(O)C(C)O2)c2c(cc3c(O)c4c(O)ccc(O)c4c(O)c3c2O)C1C(=O)OC` (stereo not given) [euspeclibcmpd1939]: the “Srxn1-GFP intensity median modified Z-score” value is 97.7 (active).

`CCOc1cccc(C(=O)c2ccc(O)c(O)c2O)c1` [euspeclibcmpd1514]: the “Srxn1-GFP intensity median modified Z-score” value is -0.219 (inactive).

For the compound `CC12CCC3c4ccc(O)cc4CC(CCCCCCCCC[S+]([O-])CCCC(F)(F)C(F)(F)F)C3C1CCC2O` (stereo not given) [euspeclibcmpd1981], the “Srxn1-GFP intensity median modified Z-score” value is -0.582 (inactive). With `CC(C)CCCC(C)C1CCC2C3CC[C@H]4CCCC[C@]4(C)C3CC[C@]12C` (stereo not given in full) [euspeclibcmpd1324], the “Srxn1-GFP intensity median modified Z-score” value is 1.13 (inactive). `CC(C)CC(N)C(=O)NC(C)C(=O)O` (stereo not given) [euspeclibcmpd1745]: the “Srxn1-GFP intensity median modified Z-score” value was 0.124 (inactive). Consider `O=P(O)(O)C(O)(Cc1cccnc1)P(=O)(O)O` [euspeclibcmpd2383], for which the “Srxn1-GFP intensity median modified Z-score” value was -0.244 (inactive). Regarding `COc1cc(O)c(C(C)=O)c(OC)c1` [euspeclibcmpd1575], the “Srxn1-GFP intensity median modified Z-score” value was -0.474 (inactive). As for `CC(=O)C(O)Nc1c(I)c(C(=O)NC(CO)CO)c(I)c(C(=O)NC(CO)CO)c1I` (stereo not given) [euspeclibcmpd459], the “Srxn1-GFP intensity median modified Z-score” value is -0.445 (inactive). Regarding `Clc1cnc(N/N=C/c2sc(N3CCCCC3)nc2-c2cccs2)c(Cl)c1`, the “Srxn1-GFP intensity median modified Z-score” value was 0.529 (inactive). With `O=C(O)[C@]1(O)C[C@@H](O)[C@@H](O)[C@H](O)C1` [euspeclibcmpd1500], the “Srxn1-GFP intensity median modified Z-score” value was -0.119 (inactive). For the compound `Nc1ccc2cc3ccc(N)cc3nc2c1` [euspeclibcmpd1172], the “Srxn1-GFP intensity median modified Z-score” value is 35.6 (active). On to `NC(=O)N/N=C/c1ccc([N+](=O)[O-])o1` [euspeclibcmpd210], for which the “Srxn1-GFP intensity median modified Z-score” value was 10.3 (active). With `CCC(=O)OCC(=O)[C@@]1(OC(=O)CC)[C@@H](C)CC2C3CC=C4CC(=O)C=C[C@]4(C)C3(F)[C@@H](O)C[C@@]21C` (stereo not given in full) [euspeclibcmpd541], the “Srxn1-GFP intensity median modified Z-score” value was -0.359 (inactive). Regarding `O=Cc1ccccc1O[C@@H]1O[C@H](CO)[C@H](O)[C@@H](O)[C@H]1O` [euspeclibcmpd1574], the “Srxn1-GFP intensity median modified Z-score” value was 0.476 (inactive). For `NC(CCC(=O)NC(CS)C(=O)NCC(=O)O)C(=O)O` (stereo not given) [euspeclibcmpd132] the value was 1.19 (inactive); for `CC(=O)OCC(=O)[C@@]1(O)CCC2C3CC=C4CC(=O)CC[C@]4(C)[C@@]3(F)[C@@H](O)C[C@@]21C` (stereo not given in full) [euspeclibcmpd127], -0.373 (inactive). In the case of `C=C(C)[C@@H]1CC[C@]2(C(=O)O)CC[C@]3(C)[C@H](CCC4[C@@]5(C)CC[C@H](O)C(C)(C)C5CC[C@]43C)[C@@H]12` (stereo not given in full) [euspeclibcmpd1473], the “Srxn1-GFP intensity median modified Z-score” value was -0.366 (inactive). Turning to `COC(=O)C1=C(C)N=C(C)C(C(=O)OC(C)C)C1c1cccc2nonc12` (stereo not given) [euspeclibcmpd996], the “Srxn1-GFP intensity median modified Z-score” value is -0.132 (inactive). For `CC(C)(C)c1ccc(C(=O)N/N=C/c2ccc([N+](=O)[O-])o2)cc1` the value was 1.17 (inactive).
